Test results taken from PubChem BioAssay (NCI).
This is part of a sample that, as a whole, favours compounds with a hit. Of some 83,000 tested, about 20% had one in any assay.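 Results are percent growth after 48 hours of single-concentration exposure. 100 means growth as in untreated cells, lower positive values show inhibition; negative values down to -100 show cell death.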 Unmarked numbers belong to inactive results. Active and inactive are the calls of the source. The calls were made as follows: active = growth percent below 10; inactive = the rest.

Experiments:
Assay in all cases: NCI-60 one-dose screen, 48 h (100 = growth as untreated, 0 = no growth, -100 = all killed)
Settings in all cases: 10 µM unless noted
NCI-H23 lung = tested on: NCI-H23 lung
NCI-H226 lung = tested on: NCI-H226 lung
NCI-H322M lung = tested on: NCI-H322M lung
HOP-62 NSCLC = tested on: HOP-62 NSCLC
NCI-H460 lung = tested on: NCI-H460 lung
HOP-92 NSCLC = tested on: HOP-92 NSCLC
NCI-H522 lung = tested on: NCI-H522 lung
A549/ATCC NSCLC = tested on: A549/ATCC NSCLC
786-0 renal = tested on: 786-0 renal
COLO 205 colon = tested on: COLO 205 colon

Row | Compound | growth (NCI-H23 lung) | growth (NCI-H226 lung) [%] | growth (NCI-H322M lung) | growth (HOP-62 NSCLC) | growth (NCI-H460 lung) | growth (HOP-92 NSCLC) | growth (NCI-H522 lung) | growth (A549/ATCC NSCLC) | growth (786-0 renal) | growth (COLO 205 colon)
1 | COc1ccccc1N1CCN(CCn2c(=O)c3c(c4ccccc4n3C)n(C)c2=O)CC1 | 103% | 82.9 | 101% | 107% | 96.7% | 92.1% | 45.2% | 71.5% | 111% | 100%
2 | CC/C(Cc1ccccc1)=C(/c1ccc(O)cc1)c1ccc(OCCN2CCCC2)cc1 | 8.75% (active) | 71.2 | -18% (active) | -22.3% (active) | -90.5% (active) | -12.8% (active) | -54.3% (active) | -59.1% (active) | -83.6% (active) | -71.8% (active)
3 | O=C(/C=C/c1ccc(B(O)O)cc1)/C=C/c1ccc(B(O)O)cc1 | 62.4% | 78.1 | 80.9% | 105% | 57.5% | 82.6% | 72.4% | 41.4% | -72.5% (active) | 36.8%
4 | CC1(C)CC(=O)C(c2c(-c3ccccc3)[nH]c3[nH]c(=S)[nH]c(=O)c23)=C(O)C1 | 110% | 108 | 102% | 112% | 117% | 84.7% | 107% | 89.8% | 104% | 119%
5 | CCOC(=O)c1cnc2cc(Cl)c(F)cc2c1Nc1cccc(NS(C)(=O)=O)c1 | 80.8% | 96.4 | 96.3% | 95.9% | 110% | 67.6% | 93% | 112% | 95.6% | 124%
6 | CC/C(Cc1ccccc1)=C(\c1ccc(OCCN2CCCC2)cc1)c1ccc(OC(C)=O)cc1 | 80.6% | 93 | 86.5% | 94.5% | 42.9% | 78.8% | 83.2% | 78.4% | 82.3% | 7.7% (active)
